Assay results: PubChem BioAssay AID485317 (Broad Institute, 2010)
Screen size: about 290,000 compounds; about 11,000 (3.8%) were called active. The entries come from a sample that favours actives as a whole. Unmarked numbers belong to inactive results.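 Rule for the calls: active = mean replicate inhibition above about 79%, with every replicate also reaching it (limit read from the data); inconclusive = only one of the two criteria met; inactive = mean below limit and not every replicate reaching it.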

Molecular target: FAD-linked sulfhydryl oxidase ALR (Homo sapiens) (UniProt P55789)
Sequence (P55789 whole entry, looked up): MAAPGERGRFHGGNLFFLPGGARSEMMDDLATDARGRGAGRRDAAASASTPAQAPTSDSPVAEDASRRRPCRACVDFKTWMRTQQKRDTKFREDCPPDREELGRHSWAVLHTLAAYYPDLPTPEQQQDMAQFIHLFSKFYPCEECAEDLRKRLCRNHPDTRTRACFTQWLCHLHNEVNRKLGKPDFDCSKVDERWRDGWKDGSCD
Experiment: ALR-catalysed DTT oxidation blockers – biochemical, H2O2 detection, HRP-luminol luminescence, single point, primary screen (AID 485317)
Conditions: purified ALR, hits give high values, concentration not given here

SMILES	inhibition
COCCN(Cc1ccccc1)C(=O)Cc1ccc(S(=O)(=O)N2CCOCC2)s1	2.09%
CCN(CC)CCn1c2c(c(SCC(=O)Nc3nc4ccccc4s3)nc1=O)CCCC2	98.7% (active)
COc1ccccc1C(CNC(=O)c1ccc(C)c(S(=O)(=O)N2CCCCC2)c1)N(C)C (stereo not drawn)	-5.4%
O=C1NC[C@@H](c2ccccc2)OC(=O)[C@H](Cc2ccc(F)cc2)CC/C=C/C[C@H]1CC(=O)N(CCO)Cc1ccccc1	-7.53%
O=C(CCc1nc2sc3c(c2c(=O)[nH]1)CCCC3)NCC(=O)Nc1ccccc1Br	18.6%
O=C(COC(=O)CCOc1ccccc1)Nc1cc(S(=O)(=O)N2CCCCC2)ccc1Cl	4.02%
O=C(OCC1OC(Oc2ccc(O)cc2)C(O)C(O)C1O)c1ccccc1 (stereo not drawn)	23.2%
COc1ccccc1NC(=O)CC(NCCN(C)C)C(=O)O (stereo not drawn)	-8.47%
CCc1ccc(NC(=O)CN2C(=O)COc3ccc(S(=O)(=O)N4CCCC4)cc32)cc1	-3.09%
O=C(CSc1nnc(-c2cccnc2)n1Cc1ccco1)c1ccc(Cl)cc1	54.6%
COc1ccc(C(=O)Nc2ccc(N3CCC(C)CC3)cc2)cc1Br	-4.62%
CC(Oc1cccc(Cl)c1)C(=O)Nc1ccc(S(=O)(=O)Nc2ncccn2)cc1 (stereo not drawn)	7.5%
Cn1nnnc1SCC(=O)Nc1sccc1C(N)=O	23.5%
Cc1onc(-c2ccccc2Cl)c1C(=O)N(Cc1ccc(N(C)C)cc1)C(C)C	9.74%
Cc1ccc(S(=O)(=O)NC2CCCCCC2)cc1	-3.36%
COc1ccc(C2CC(c3cccs3)=NN2c2ccccc2)cc1 (stereo not drawn)	97.6% (active)
O=C(O)c1cccc(S(=O)(=O)N2CC=C(c3ccccc3)CC2)c1	3.35%
CC(NC(=O)COC(=O)Cn1cc(C(F)(F)F)ccc1=O)c1ccccc1 (stereo not drawn)	-3.5%
COC(=O)Cc1ccc(OC(=O)C2CCN(S(=O)(=O)c3ccc(OC)c(OC)c3)CC2)cc1	-4.72%
Cc1nn(CC(=O)Nc2nc3ccccc3s2)c(C)c1[N+](=O)[O-]	-2.85%
COc1ccc2nc3n(c(=O)c2c1)-c1cc(C)ccc1C(=O)NC3Cc1ccc(O)cc1 (stereo not drawn)	-1.57%
Cn1cc(CCC(=O)N2CCCC(C(=O)c3ccc(C(C)(C)C)cc3)C2)cn1 (stereo not drawn)	-21%
O=C(OCC(=O)N1CCN(c2ccccc2)CC1)c1ccc([N+](=O)[O-])s1	-44.6%
O=C(NNC(=O)c1cccc(S(=O)(=O)Nc2ccc(Cl)cc2)c1)c1ccc(=O)[nH]c1	-5.3%

SMILES	inhibition
CCOc1cc(N2CCOCC2)c(OCC)cc1NC(=O)COc1cccc(Cl)c1	-15.1%
Cc1cccn2cc(-c3cccc(S(=O)(=O)N4CCCCC4)c3)nc12	90.9% (active)
Cc1cccc(NC(=O)CSc2nc3c(c(=O)[nH]2)CCCC3)c1C	-5.33%
C[C@H](NC(=O)c1[nH]cnc1C(=O)Nc1nccs1)c1ccccc1	-11.7%
CC(C)(C)c1ccc(Oc2ccc(N)cc2)cc1	98.6% (active)
CC(C)c1ccc(Nc2nnc(SCC(=O)c3nnc(-c4ccccc4)o3)s2)cc1	98.1% (active)
c1ccc(-c2cnc(CN3CCN(c4ccccc4)CC3)o2)cc1	88.2% (active)
Cc1ccc(Cl)cc1NC(=O)C1CCCN(c2cnccn2)C1 (stereo not drawn)	-6.26%
CCOC(=O)c1c(C)[nH]c(C(=O)OCC(=O)c2ccc(OC)cc2OC)c1C	-8.98%
CCOc1ccc(CCNC(=O)COC(=O)C2CCN(c3ccc(C(F)(F)F)cn3)CC2)cc1OCC	0.148%
Cc1cc(SCc2c(F)cccc2Cl)nc(=O)[nH]1	35.2%
C=CC[C@@H](CC(=O)N[C@@H](CO)Cc1ccccc1)C(=O)N[C@H](COC(=O)[C@H](CC=C)CC(=O)OC(C)(C)C)Cc1ccccc1	0.393%
COc1ccc(CNC(=O)COC(=O)c2sccc2C)cc1OC	2.29%
CCOc1ccc(NC(=O)c2ccc(NC(=O)CN3C(=O)C(=O)N(CC(C)C)C3=O)cc2)cc1	-8.04%
O=c1[nH]c(SCc2cccc(F)c2)nc2ccccc12	-17.9%
CCN(/N=C/c1ccccc1)c1cc(=O)n(C)c(=O)[nH]1	-9.29%
Nc1nc(SCC(=O)Nc2ccc(Cl)cc2C(F)(F)F)n[nH]1	0.457%
O=S(=O)(Nc1ccc2nc(-c3ccco3)[nH]c2c1)c1ccccc1	88.8% (active)
COCC(=O)N=Nc1c(O)[nH]c2ccccc12	-3.07%
O=S1(=O)CC/C(=N\Nc2ccc(F)cc2)c2ccsc21	98.3% (active)
O=C(CSc1nc(C2CC2)nc2ccccc12)Nc1ccc2c(c1)OCCO2	40.9%
CCCCOc1ccc(CSC(=N)N)cc1[N+](=O)[O-]	99.9% (active)
Fc1ccccc1/C=N/Nc1cc(N2CCCCC2)ncn1	-6.88%
COc1ccc(Cl)cc1NC(=O)CN(C)C(=O)c1cc2ccccc2cc1OC	-4.22%

SMILES	inhibition
CC(=O)c1ccc(S(=O)(=O)Nc2ccc(-c3ccc4nncn4n3)cc2)cc1	-13.1%
CC(OC(=O)c1ccc(S(=O)(=O)N2CCOCC2)cc1)c1ccccc1 (stereo not drawn)	-21.1%
CC1CCc2[nH]c3ccc(C(=O)N(C)CC(=O)Nc4cccc(F)c4)cc3c2C1 (stereo not drawn)	2.5%
COc1ccc(/C=C2\SC(=O)N(CCC(=O)NC3CCS(=O)(=O)C3)C2=O)cc1 (stereo not drawn)	-3.27%
CCn1c(SCC(=O)Nc2nccs2)nnc1-c1ccncc1	-12.3%
COc1ccc(CCC(=O)c2ccc(OC)cc2)cc1	-20.1%
C=CCC[C@H](Cc1ccc(F)cc1)C(=O)OC[C@@H](Cc1c[nH]c2ccccc12)NC(=O)[C@H](CC=C)CC(=O)N[C@H](CO)Cc1ccccc1	1.04%
Cc1ccccc1CSCC(=O)NC(=O)NC(C)(C)C	-23.2%
Cn1c(Cn2nnc3ccccc32)nnc1SCC(=O)c1ccccc1F	25.7%
COc1ccc(-c2nnc(SCC(=O)c3ccc4c(c3)OCCO4)o2)cc1	4.53%
COc1ccc(C(=O)Nc2cc(S(=O)(=O)N3CCCC3)ccc2Cl)cc1	0.959%
O=C(COC(=O)c1ccc([N+](=O)[O-])o1)NC12CC3CC(CC(C3)C1)C2	-29.8%
O=C(c1cc(-c2ccc(F)cc2)on1)N1CCN(c2ccc(F)cc2)CC1	1.89%
C[C@]12CC[C@H](O)CC1=CCC1C2CC[C@@]2(C)C1CC[C@@H]2NC(=O)CCC(=O)O (stereo partly drawn)	-3.02%
O=C(CSCC(=O)Nc1cccc([N+](=O)[O-])c1)Nc1ccccc1	-3.46%
CCOC(=O)c1cc(-c2ccccc2C)n(Cc2cc(C)no2)n1	0.367%
COc1ccc(-c2cc(=O)c3c(O)cc(O[C@@H]4O[C@H](CO[C@@H]5O[C@@H](C)[C@H](O)[C@@H](O)[C@H]5O)[C@@H](O)[C@H](O)[C@H]4O)cc3o2)cc1O	2.46%
O=C(CC(n1cncn1)C(Cl)(Cl)Cl)c1ccc([N+](=O)[O-])cc1 (stereo not drawn)	9.46%
Cc1cc(C)c(C)c(S(=O)(=O)N2CCN(C(=O)c3ccc4c(=O)n5c(nc4c3)CCC5)CC2)c1C	-2.44%
Nc1ccc(Nc2ccccc2)cc1	-2.25%
COc1ccc(N2CCN(Cc3nnc(-c4ccccc4)o3)CC2)cc1	35.1%
Cc1cccc(NC(=S)N2CCC(c3nc4ccccc4s3)CC2)c1	-3.53%
Oc1c(Br)cc(/C=N/NC(=S)NCC2CCCO2)cc1Br (stereo not drawn)	96.2% (active)
O=S(=O)(c1cccc(-c2nnc3n2CCCCC3)c1)N1CCOCC1	-3.91%

SMILES	inhibition
CN(CC(=O)Nc1ccc(Cl)c(C(F)(F)F)c1)C(=O)CCC(=O)c1ccccc1	-3.88%
Cc1nc2ccccc2c(=O)n1-c1ccc(NS(=O)(=O)c2ccc(F)cc2F)cc1	-10.6%
CC1CCN(C2=NC(=O)/C(=C/c3cn[nH]c3-c3ccccc3)S2)CC1	28.2%
Cc1c(C(=O)NC(=S)NCc2cccnc2)oc2ccccc12	93.3% (active)
Cc1cc(=O)oc2cc(OCC3CC(c4ccccc4Cl)=NO3)ccc12 (stereo not drawn)	97.9% (active)
Cc1ccc(S(=O)(=O)N2CCN(C(=O)COC(=O)CNC(=O)c3ccc(C(C)(C)C)cc3)CC2)c(C)c1	-8.74%
Cc1nn(CC(=O)NCC2CCCO2)c(=O)c2cc3ccccc3n12 (stereo not drawn)	-2.19%
CC(=O)NNc1cc(=O)c2c(=O)n(C)c(=O)n(C)c2[nH]1	90.2% (active)
COCCCn1c(SCC(=O)Nc2oc(C)c3c(C)n[nH]c(=O)c23)nc2sc3c(c2c1=O)CCC3	-9.92%
CCn1c(-c2ccncc2)n[nH]c1=S	65.5%
CC1CC(=S)Nc2ccccc2N1Cc1ccccc1 (stereo not drawn)	99% (active)
O=C(Nc1ccc(F)cc1)N1CCCC(c2nc3c(nnn3Cc3ccccc3Cl)c(=O)[nH]2)C1 (stereo not drawn)	-24.5%
COc1cc(/C=N/NC(=S)Nc2cccnc2)cc(OC)c1O	95% (active)
CC(C)(C)OC(=O)NCCCCCNC(=O)c1[nH]cnc1C(=O)Nc1nccs1	-6.55%
O=[N+]([O-])c1cccc(S(=O)(=O)NCc2ccccn2)c1	-12.1%
CC(Sc1nn(-c2ccc(Cl)cc2)c(=S)s1)C(=O)NCC1CCCO1 (stereo not drawn)	-12.1%
O=C(CSc1ccccc1)Nc1cccc(S(=O)(=O)N2CCOCC2)c1	-1.29%
Cc1ccc2nc(-c3ccncc3)cc(C(=O)Nc3ccncc3)c2c1	-3.42%
CCOc1ccc(NC(=O)c2ccc(NC(=O)COC(=O)c3ccc(NC(=O)CC#N)cc3)cc2)cc1	1.83%
CCc1ccc(NC(=O)CN2C(=O)CSC2=O)cc1	96% (active)
COc1ccccc1-n1c(SCC(=O)Nc2cccc(C(=O)O)c2)nnc1-c1ccccc1O	3.17%
